PubChem BioAssay (NCATS)
Inconclusive results are not listed. Unmarked numbers belong to inactive results. The source made the active and inactive calls. The call rests on the fitted dose curve; in most records, active means well fitted cell-killing curve with a large enough effect; inconclusive means small, poorly fitted or top-dose-only effect, or effect the other way; inactive means no such curve, though single readings can be large or run the other way.

Tests used:
[1] = Quantitative High-Throughput drug screen in 47 multiple myeloma cell lines against the NCATS MIPE library collection: OCIMY1_PLB cell viability assay (AID 1918979); further: nearly all actives have a fitted effect of over 35% in size;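 on viability: 100% = DMSO-only wells and 0% = cell-free media-only wells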
Outline: (§1)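 MIPE 4.0 approved/investigational drugs; 500 cells/well; 48 h 37 °C humidified 5% CO2; CTG luminescence readout; DMSO = 100%, media = 0% viability.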

[2] = Quantitative High-Throughput drug screen in 47 multiple myeloma cell lines against the NCATS MIPE library collection: MM1R_ATCC cell viability assay (AID 1918981); further: nearly all actives have a fitted effect of over 35% in size
Outline: as §1

[3] = Quantitative High-Throughput drug screen in 47 multiple myeloma cell lines against the NCATS MIPE library collection: LP1_DSMZ cell viability assay (AID 1918982); further: nearly all actives have a fitted effect of over 35% in size
Outline: as §1

[4] = Quantitative High-Throughput drug screen in 47 multiple myeloma cell lines against the NCATS MIPE library collection: KMS28PE_JCRB cell viability assay (AID 1918983); further: nearly all actives have a fitted effect of over 35% in size
Outline: as §1

[5] = Quantitative High-Throughput drug screen in 47 multiple myeloma cell lines against the NCATS MIPE library collection: L363_DSMZ cell viability assay (AID 1918984); further: nearly all actives have a fitted effect of over 40% in size
Outline: as §1

[6] = Quantitative High-Throughput drug screen in 47 multiple myeloma cell lines against the NCATS MIPE library collection: KMS34_JCRB cell viability assay (AID 1918985); further: nearly all actives have a fitted effect of over 40% in size
Outline: as §1

[7] = Quantitative High-Throughput drug screen in 47 multiple myeloma cell lines against the NCATS MIPE library collection: OCIMY7_PLB cell viability assay (AID 1918987); conditions: OCI-MY7 myeloma viability, CellTiter-Glo ATP, 48 h; viability (% of DMSO): at 45.8 µM (top of the series); further: nearly all actives have a fitted effect of over 65% in size
Outline: as §1

[8] = Quantitative High-Throughput drug screen in 47 multiple myeloma cell lines against the NCATS MIPE library collection: OCIMY5_PLB cell viability assay (AID 1918988); further: nearly all actives have a fitted effect of over 65% in size
Outline: as §1

[9] = Quantitative High-Throughput drug screen in 47 multiple myeloma cell lines against the NCATS MIPE library collection: SKMM1_PLB cell viability assay (AID 1919863); conditions: SKMM1 myeloma viability, CellTiter-Glo ATP, 48 h; viability: active compounds read low; further: nearly all actives have a fitted effect of over 35% in size
Outline: as §1

[10] = Quantitative High-Throughput drug screen in 47 multiple myeloma cell lines against the NCATS MIPE library collection: U266_ATCC cell viability assay (AID 1919864); further: nearly all actives have a fitted effect of over 35% in size;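 on viability (% of DMSO control): 0% = media-only wells without cells and 100% = DMSO-only wells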
Outline: as §1

[11] = Quantitative High-Throughput drug screen in 47 multiple myeloma cell lines against the NCATS MIPE library collection: XG6_PLB cell viability assay (AID 1919865); further: nearly all actives have a fitted effect of over 40% in size
Outline: as §1

[12] = Quantitative High-Throughput drug screen in 47 multiple myeloma cell lines against the NCATS MIPE library collection: XG1_PLB cell viability assay (AID 1919866); further: nearly all actives have a fitted effect of over 35% in size
Outline: as §1

[13] = Quantitative High-Throughput drug screen in 47 multiple myeloma cell lines against the NCATS MIPE library collection: VP6_DJ cell viability assay (AID 1919867); further: nearly all actives have a fitted effect of over 40% in size
Outline: as §1

[14] = Quantitative High-Throughput drug screen in 47 multiple myeloma cell lines against the NCATS MIPE library collection: UTMC2_PLB cell viability assay (AID 1919868); conditions: CellTiter-Glo ATP luminescence, 48 h; viability (% of DMSO control): at 45.8 µM (top of the series); further: nearly all actives have a fitted effect of over 55% in size;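 on viability (% of DMSO control): 100% = DMSO-only wells and 0% = media-only wells without cells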
Outline: as §1

[15] = Quantitative High-Throughput drug screen in 47 multiple myeloma cell lines against the NCATS MIPE library collection: PE2_PLB cell viability assay (AID 1919869); further: nearly all actives have a fitted effect of over 35% in size
Outline: as §1

[16] = Quantitative High-Throughput drug screen in 47 multiple myeloma cell lines against the NCATS MIPE library collection: PCM6_Riken cell viability assay (AID 1919870); further: nearly all actives have a fitted effect of over 30% in size
Outline: as §1

[17] = Quantitative High-Throughput drug screen in 47 multiple myeloma cell lines against the NCATS MIPE library collection: RPMI8226_ATCC cell viability assay (AID 1919871); further: nearly all actives have a fitted effect of over 30% in size
Outline: as §1

[18] = Quantitative High-Throughput drug screen in 47 multiple myeloma cell lines against the NCATS MIPE library collection: OPM1_PLB cell viability assay (AID 1918989); further: nearly all actives have a fitted effect of over 40% in size
Outline: as §1

[19] = Quantitative High-Throughput drug screen in 47 multiple myeloma cell lines against the NCATS MIPE library collection: OPM2_DSMZ cell viability assay (AID 1919872); further: nearly all actives have a fitted effect of over 30% in size
Outline: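 Primary qHTS used for cherry-picking: cells at 500/well, library compounds for 48 h (37C, 5% CO2), luminescent ATP assay.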
Potency means the concentration at half of the fitted maximal effect.

| SMILES | Potency [1] | Potency [2] | Potency [3] | Potency [4] | Potency [5] | Potency [6] | Potency [7] | Potency [8] | Potency [9] | Potency [10] | Potency [11] | Potency [12] | Potency [13] | Potency [14] | Potency [15] | Potency [16] | Potency [17] | Potency [18] | Potency [19] | viability [9] |
| --- | --- | --- | --- | --- | --- | --- | --- | --- | --- | --- | --- | --- | --- | --- | --- | --- | --- | --- | --- | --- |
| CC(C)(O)Cn1c(NC(=O)c2ccc(-c3cn[nH]c3)s2)nc2cc(CN3CCOCC3)ccc21 | 1480 nM (active) | 1660 nM (active) | 1870 nM (active) | 1480 nM (active) | 662 nM (active) | 1320 nM (active) | 332 nM (active) | 1320 nM (active) | 2960 nM (active) | 1180 nM (active) | 1870 nM (active) | 743 nM (active) | 743 nM (active) | 372 nM (active) | 1320 nM (active) | 418 nM (active) | 2350 nM (active) |  |  |  |
| Cc1cn([C@@H]2O[C@H](CO)[C@@H](O)[C@H]2F)c(=O)[nH]c1=O | inactive | inactive |  | inactive |  | inactive |  |  |  |  |  | inactive | 14800 nM (active) | inactive | inactive |  | inactive | inactive | inactive |  |
| CC1(C)CC(O)CC(C)(C)N1[O] | inactive | inactive | inactive | inactive | inactive |  |  |  |  |  | inactive | inactive |  |  | inactive | inactive | inactive | inactive | inactive |  |
| Nc1nc(=O)n([C@H]2CSC(CO)O2)cc1F (some centres undefined) | inactive | inactive | inactive | inactive | inactive |  |  |  |  |  | inactive | inactive |  |  | inactive | inactive | inactive | inactive |  | 114% |
| CCNC(=O)Nc1ccc(-c2nc3c(c(N4CCOC[C@H]4C)n2)CCN(C2COC2)C3)cc1 | 469 nM (active) | 1050 nM (active) | 37.2 nM (active) | 833 nM (active) | 209 nM (active) | 1050 nM (active) |  | 1660 nM (active) | 935 nM (active) | 6620 nM (active) | 935 nM (active) | 526 nM (active) | 1050 nM (active) | 1180 nM (active) | 1180 nM (active) | 1320 nM (active) |  |  | 1660 nM (active) |  |
| CN[C@@H]1C[C@H]2O[C@@](C)([C@H]1OC)n1c3ccccc3c3c4c(c5c6ccccc6n2c5c31)C(=O)N[C@H]4O | 935 nM (active) | 372 nM (active) | 1050 nM (active) | 833 nM (active) |  | 372 nM (active) | 23.5 nM (active) | 264 nM (active) | 5900 nM (active) | 1050 nM (active) | 83.3 nM (active) | 148 nM (active) | 46.9 nM (active) | 148 nM (active) | 118 nM (active) | 148 nM (active) | 2090 nM (active) | 93.5 nM (active) |  |  |
| CC(=O)ON=C1C(c2c(O)[nH]c3cc(Br)ccc23)=Nc2ccccc21 | 26400 nM (active) | 16600 nM (active) | 11800 nM (active) | 20900 nM (active) | 3720 nM (active) | 4690 nM (active) | 1480 nM (active) | 9350 nM (active) | 18700 nM (active) | 14800 nM (active) | 1320 nM (active) | 1660 nM (active) |  |  | 4690 nM (active) | 2960 nM (active) | 16600 nM (active) | 3720 nM (active) | 18700 nM (active) |  |
| Nc1ncn([C@@H]2O[C@H](CO)[C@@H](O)[C@@H]2O)c(=O)n1 | 14800 nM (active) | 14800 nM (active) |  | 20900 nM (active) | 5900 nM (active) | 11800 nM (active) | 3720 nM (active) | 9350 nM (active) | 13200 nM (active) |  | 9350 nM (active) | 2960 nM (active) | 11800 nM (active) | 8330 nM (active) |  | 8330 nM (active) |  | 11800 nM (active) | 14800 nM (active) |  |
| CC(=O)OC[C@@H]1O[C@@H](n2ccc(=O)[nH]c2=O)[C@H](OC(C)=O)[C@H]1OC(C)=O | inactive | inactive | inactive | inactive |  | inactive |  | inactive |  | inactive | inactive | inactive |  | inactive | inactive | inactive | inactive | inactive |  |  |
| CC(C)(N)c1ccc(-c2nc3ccccc3nc2-c2ccccc2)cc1 | 23500 nM (active) | 26400 nM (active) | 18700 nM (active) |  | 3320 nM (active) |  | 7430 nM (active) | 23500 nM (active) |  | 23500 nM (active) | 5900 nM (active) | 7430 nM (active) | 7430 nM (active) |  | 10500 nM (active) | 10500 nM (active) |  |  |  |  |
| COC(=O)[C@@H]1CC2=CC(=O)CC[C@]2(C)[C@@]23O[C@@H]2C[C@@]2(C)[C@H](CC[C@@]24CCC(=O)O4)[C@@H]13 | inactive | inactive | inactive |  |  | inactive |  |  |  | inactive | inactive | inactive |  |  | inactive | inactive | inactive | inactive |  |  |
